Results filed as inconclusive are left out. Activity calls are given as the source filed them. Calls follow the shape of the dose curve; as a rule, active = well fitted inhibition curve with a large enough effect; inconclusive = small, poorly fitted or top-dose-only effect; inactive = flat fitted curve, though single readings scatter.
What was measured:
[1] = tested on: CRL-7250; experiment: Cytotoxic Profiling of Annotated Libraries Using Quantitative High-Throughput Screening (AID 1296008); details: Five cell lines viability, CellTiter-Glo ATP luminescence, 48-72 h; max response: stronger effect = lower value; as to max response: % is scaled to controls: 0 for no effect and ±100 for the full control effect
Summary of the method: (§1)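 Cytotoxicity was measured as CellTiter-Glo ATP luminescence, read after 10 min at room temperature. Compound treatment of the cells lasted 48 or 72 hr at 37 degrees Celsius in a qHTS format.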

[2] = tested on: HEK293; experiment: as above; details: Five cell lines viability, CellTiter-Glo ATP luminescence, 48-72 h; max response: stronger effect = lower value
Summary of the method: as §1

[3] = tested on: HaCat; experiment: as above; details: Five cell lines viability, CellTiter-Glo ATP luminescence, 48-72 h; max response: stronger effect = lower value
Summary of the method: as §1

[4] = tested on: KB-3-1; experiment: as above; details: Five cell lines viability, CellTiter-Glo ATP luminescence, 48-72 h; max response: stronger effect = lower value
Summary of the method: as §1

[5] = tested on: NIH3T3; experiment: as above; details: Five cell lines viability, CellTiter-Glo ATP luminescence, 48-72 h; max response: stronger effect = lower value
Summary of the method: as §1

[6] = tested on: HEK293T; experiment: qHTS assay to identify novel small-molecules to repurpose for Merkel cell carcinoma treatment (AID 1296009); details: MCC and control cell lines, CellTiter-Glo viability, 72 h; series mostly up to 44.8 µM
Summary of the method: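 Cell viability measured by CellTiter-Glo following 72 hr compound treatment at 37 degree celsius, with NPC and MIPE libraries tested in 8- and 11-point concentration series.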
Also: nearly all actives have a fitted effect of over 60% in size.

C=C1[C@@H]2[C@H]3OC(=O)C(=C)[C@@H]3CC[C@@](C)(O)[C@@H]2C[C@@H]1O[C@@H]1O[C@H](CO)[C@@H](O)[C@H](O)[C@H]1O
inactive: max response [1] -4.93% | outcome [2] | max response [3] -10.8% | max response [4] 1.42% | max response [5] -3.98% | Potency [6]

CC[C@H]1OC(=O)[C@H](C)[C@@H](O[C@H]2C[C@@](C)(OC)[C@@H](O)[C@H](C)O2)[C@H](C)[C@@H](O[C@@H]2O[C@H](C)C[C@H](N(C)C)[C@H]2O)[C@@](C)(O)C[C@@H](C)[C@@H]2N[C@@H](COCCOC)OC([C@H]2C)[C@]1(C)O
inactive: max response [1] -11.1% | outcome [2] | max response [3] -20.8% | outcome [4] | max response [5] -6.11% | Potency [6]

C=C1CC2C3(C)C(OC(C)=O)CC(=O)OC(C)(C)C3C(O)C(OC(C)=O)C2(C)C2C(=O)OC(C)C(=O)C12C (stereo unspecified)
inactive: max response [1] -7.53% | outcome [2] | max response [3] -15.7% | max response [4] 8.43% | max response [5] -3.76% | Potency [6]

CC(=O)N[C@H]1[C@H](O[C@H]2CC[C@@]3(C)C(CC[C@]4(C)C3CC=C3C5CC(C)(C)CC[C@]5(C(=O)O)[C@H](O[C@@H]5O[C@H](CO)[C@@H](O)[C@H](O)[C@H]5O)C[C@]34C)C2(C)C)O[C@H](CO[C@@H]2OC[C@H](O)[C@H](O)[C@H]2O[C@@H]2OC[C@@H](O)[C@H](O)[C@H]2O)[C@@H](O)[C@@H]1O (stereo partly specified)
inactive: outcome [1] | outcome [2] | max response [3] -15.2% | max response [4] 2.21% | max response [5] -4.54% | outcome [6] inactive [at 9.27 µM]

OC[C@H]1O[C@@H](Oc2cc(O)cc(-c3cc4ccc(O)cc4o3)c2)[C@H](O)[C@@H](O)[C@@H]1O
inactive: max response [1] 0.0775% | outcome [2] | max response [3] -4.29% | max response [4] 4.55% | max response [5] 4.16% | Potency [6]

O=S(=O)(Nc1ccc(C(O)(C(F)(F)F)C(F)(F)F)cc1)c1cccs1
inactive: max response [1] 2.89% | outcome [2] | max response [3] 2.6% | max response [4] 6.97% | outcome [5] | Potency [6]

C=CC1C(O[C@@H]2O[C@H](CO)[C@@H](O)[C@H](O)[C@H]2O)OC=C(C(=O)OC)C1Cc1nccc2c1[nH]c1ccccc12 (stereo partly specified)
inactive: max response [1] 3.98% | outcome [2] | max response [3] 1.01% | max response [4] 5.15% | outcome [5] | Potency [6]

CC1(C)CCC2(C(=O)OC3OC(COC4OC(CO)C(O)C(O)C4O)C(O)C(O)C3O)CCC3(C)C(=CCC4C5(C)CCC(O)C(C)(C(=O)O)C5CCC43C)C2C1O (stereo unspecified)
inactive: outcome [1] | outcome [2] | max response [3] 2.41% | outcome [4] | max response [5] 4.9% | outcome [6] inactive [at 9.27 µM]

Cc1cc(C)c(S(=O)(=O)N(Cc2ccc(-c3cccc(S(C)(=O)=O)c3)cc2)Cc2ccc(C(F)(F)F)o2)c(C)c1
inactive: max response [1] -5.2% | outcome [2] | max response [3] 2.94% | max response [4] -6.43% | outcome [5] | Potency [6]

O=C1NC(Cc2ccc(O)cc2)C(=O)N2CCCC12 (stereo unspecified)
inactive: max response [1] -11.1% | outcome [2] | max response [3] -15.4% | max response [4] 8.78% | max response [5] -0.188% | Potency [6]

CC1=C(CC(=O)O)c2cc(F)ccc2C1=Cc1ccc(S(C)(=O)=O)cc1
inactive: outcome [1] | outcome [2] | max response [3] -6.44% | outcome [4] | max response [5] 4% | Potency [6]

Nc1nonc1C(=Nc1ccc(F)c(Cl)c1)NO
inactive: max response [1] -22.8% | outcome [2] | max response [3] -3.71% | outcome [4] | outcome [5] | Potency [6]

N[C@@H](CC(=O)N1CCn2c(nnc2C(F)(F)F)C1)Cc1[nH]nc2c(F)c(F)ccc12
inactive: max response [1] -0.191% | outcome [2] | max response [3] -2.51% | max response [4] -3.58% | max response [5] -1.97% | Potency [6]

CC(=O)c1c(O)cc2c(c1C)C(=O)CC(O)C2 (stereo unspecified)
inactive: max response [1] 4.51% | outcome [2] | max response [3] 1.58% | max response [4] 9.72% | max response [5] 1.74% | Potency [6]

COc1ccccc1-n1c(SCC(=O)Nc2nc3ccc(C)cc3s2)nc2c(c1=O)SCC2
inactive: max response [1] 2.47% | outcome [2] | max response [3] -3.57% | max response [4] 6.25% | max response [5] 3.32% | Potency [6]

CC(=O)OC[C@@]12[C@@H](OC(C)=O)C[C@@H](C)[C@](C)([C@@H]3C[C@H]4C=CO[C@H]4O3)[C@H]1CCC[C@]21CO1
inactive: max response [1] 0.841% | outcome [2] | max response [3] 2.97% | outcome [4] | max response [5] -2.5% | Potency [6]

COC(=O)[C@H](OC(C)=O)[C@H]1C(C)(C)C(=O)[C@H]2CC3=C4CC(=O)O[C@@H](c5ccoc5)[C@]4(C)CCC3[C@@]1(C)C2=O (stereo partly specified)
inactive: max response [1] -5.81% | outcome [2] | max response [3] -1.64% | outcome [4] | outcome [5] | Potency [6]

CC(=O)NC(C(=O)OC1CCC(C)(C)C2CC=C3C(=O)OCC3(O)C12C)C(C)C (stereo unspecified)
inactive: max response [1] 3.06% | outcome [2] | max response [3] -11.8% | outcome [4] | max response [5] -6.26% | Potency [6]

CN1C(=O)c2ccccc2-n2c(nc3ccccc3c2=O)/C1=C/c1ccccc1
inactive: outcome [1] | outcome [2] | max response [3] -6.39% | outcome [4] | max response [5] 3.9% | Potency [6]

CCOC(=O)N1CCC(NCCNC(=O)c2ccccc2C)CC1
inactive: max response [1] 3.66% | outcome [2] | max response [3] -7.3% | max response [4] 6.5% | outcome [5] | Potency [6]

OC[C@H]1O[C@@H](Oc2ccc(O)c3cccc(O)c23)[C@H](O)[C@@H](O)[C@@H]1O
inactive: outcome [1] | outcome [2] | max response [3] -1.01% | max response [4] 3.57% | outcome [5] | Potency [6]

COC(=O)C1=CO[C@@H](O[C@@H]2O[C@H](CO[C@@H]3O[C@H](COC(=O)/C=C/c4ccc(O)cc4)[C@@H](O)[C@H](O)[C@H]3O)[C@@H](O)[C@H](O)[C@H]2O)[C@@H]2C(CO)=CC[C@H]12
inactive: max response [1] 4.68% | outcome [2] | max response [3] 0.423% | max response [4] 6.83% | max response [5] 0.0703% | Potency [6]

COc1cc(-c2cccc(O)c2)cc2c1OCO2
inactive: max response [1] -4.5% | outcome [2] | max response [3] 0.342% | outcome [4] | outcome [5] | Potency [6]

CC(=O)OCCC(C)CCC1C(C)(O)CCC2C(C)(C)CCCC21C (stereo unspecified)
inactive: max response [1] -8.91% | outcome [2] | max response [3] -0.371% | outcome [4] | max response [5] -3.93% | Potency [6]

O=c1ccn([C@@H]2O[C@H](CO)[C@@H](O)[C@H]2O)c(=O)[nH]1
inactive: max response [1] -8.67% | outcome [2] | max response [3] 3.94% | max response [4] 0.253% | outcome [5] | Potency [6]

CN1C(=O)c2ccccc2-n2c(nc3ccccc3c2=O)[C@@]12O[C@H]2c1ccccc1
inactive: max response [1] -8.37% | outcome [2] | max response [3] -0.431% | outcome [4] | outcome [5] | Potency [6]

CCOC(=O)Nc1nc2ccccc2[nH]1
inactive: max response [1] 3.6% | outcome [2] | max response [3] -2.18% | max response [4] 2.03% | outcome [5] | Potency [6]

CC1(C)CC2C(C1)C1(C)CCC13OC3(CO)C2O (stereo unspecified)
inactive: max response [1] -2.76% | outcome [2] | max response [3] -6.47% | outcome [4] | max response [5] 5% | Potency [6]

CC1(C)C(=O)C(C)(C)c2cc(C(=O)Nc3ccc(C(=O)O)cc3)ccc21
inactive: max response [1] 2.14% | outcome [2] | max response [3] -8.59% | outcome [4] | outcome [5] | Potency [6]

CC1=CCC2C(C)(CO)CCCC2(CO)C1CO (stereo unspecified)
inactive: outcome [1] | outcome [2] | max response [3] -5.9% | outcome [4] | outcome [5] | Potency [6]

COc1cccc2c1CCC[C@H]2CN(C)CCc1ccc2ccoc2c1
inactive: outcome [1] | outcome [2] | max response [3] 3.47% | max response [4] 4.61% | max response [5] -8.39% | Potency [6]

OCc1ccccc1O[C@@H]1O[C@H](CO)[C@@H](O)[C@H](O)[C@H]1O
inactive: max response [1] -0.323% | outcome [2] | max response [3] -0.335% | max response [4] 6.41% | max response [5] -2.31% | Potency [6]

CC(C)(OC1OC(CO)C(O)C(O)C1O)C1CCC(O)(CO)C2CC(O)C(C)(O)C2C1 (stereo unspecified)
inactive: max response [1] -5.53% | outcome [2] | max response [3] 0.555% | max response [4] 2.34% | outcome [5] | Potency [6]

O=C(O)c1n[nH]c2c1C[C@H]1C[C@@H]21
inactive: max response [1] -0.338% | outcome [2] | max response [3] 2.24% | max response [4] 3.14% | max response [5] -3.9% | Potency [6]

O=C1NCc2nc3ccccc3c(=O)n2C1Cc1c[nH]c2ccccc12 (stereo unspecified)
inactive: max response [1] -3.24% | outcome [2] | max response [3] 1.57% | max response [4] 3.31% | outcome [5] | Potency [6]

COc1cc(CC(COC2OC(CO)C(O)C(O)C2O)c2cc(/C=C/CO)cc(OC)c2O)ccc1O (stereo unspecified)
inactive: outcome [1] | outcome [2] | max response [3] 1.49% | max response [4] 1.74% | outcome [5] | Potency [6]
